The source made the active and inactive calls. Rule for the calls: active = hit-call score of the fitted dose curve at least 0.9, where 1 is the maximum; inactive = score below 0.9.

Experiment [1] in a line: ATG_CRE_CIS: Attagene CIS-FACTORIAL HepG2 Assay for human cAMP Responsive Element (CRE) binding protein 3 (AID 2282926). Conditions: HepG2 CRE cis-reporter, Attagene multiplexed mRNA; actives raise or lower the signal. An outline of the steps: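 Induced reporter mRNA from a CRE cis element, measured in HepG2 among many multiplexed units at 24 h. Detection used RT-PCR plus capillary electrophoresis of fluorescent fragments; DMSO served as negative control.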

The target of experiment [2] is CCAAT/enhancer-binding protein beta (Homo sapiens) (UniProt P17676). As to the kind of experiment: ATG_C_EBP_CIS: Attagene CIS-FACTORIAL HepG2 Assay for human CCAAT/Enhancer Binding Protein (C/EBP) beta (AID 2282927). The following applies: HepG2 Attagene cis-factorial transcription factor reporter; actives raise or lower the signal. In outline:
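Changes in reporter mRNA, rather than exogenous chimeric receptor activity, reflect native C/EBP signalling in transfected HepG2 cells dosed for 24 h; transcripts are detected by RT-PCR and capillary electrophoresis.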

A short description of experiment [3]: ATG_CMV_CIS: Attagene CIS-FACTORIAL HepG2 Assay for human CMV (Internal Marker) (AID 2282928).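 Note: endpoint acts as a background internal control marker rather than a target.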 Conditions: HepG2 CMV promoter reporter, transcription factor profiling; actives raise or lower the signal. In outline:
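Readout: fluorescent reporter cDNA fragments separated by capillary electrophoresis after RT-PCR and HpaI cut. Cells: HepG2 carrying transfected cis-promoter reporter constructs, dosed 24 h. Endpoint serves as background internal-marker control, fit bidirectionally versus DMSO.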

A short description of experiment [4]: ATG_DR4_LXR_CIS: Attagene CIS-FACTORIAL HepG2 Assay for human Liver X Receptor (LXR), DR4 submotif (AID 2282929). Conditions: HepG2 Attagene DR4 cis-reporter, mRNA transcription; actives raise or lower the signal. In outline: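 Cells were transfected with multiple reporter transcription units, exposed to chemicals for 24 hours, then lysed for RNA. Reporter mRNA induction was measured by RT-PCR with capillary electrophoresis detection and fitted in both directions relative to DMSO.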

The target in experiment [5] is Aryl hydrocarbon receptor (Homo sapiens) (UniProt P35869). The experiment can be described thus: ATG_Ahr_CIS: Attagene CIS-FACTORIAL HepG2 Assay for human Aryl Hydrocarbon Receptor (Ahr) (AID 2282930). The following applies: HepG2 AhR cis-factorial reporter transcription; actives raise or lower the signal. An outline of the steps: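 HepG2, transient MRTU (cis) transfection, 24 h exposure. RNA → cDNA → PCR → 6-FAM primer extension → HpaI 2 h 37 C → CE. Fit: bidirectional, DMSO baseline.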

A short description of experiment [6]: ATG_AP_1_CIS: Attagene CIS-FACTORIAL HepG2 Assay for human Activator Protein 1 (AP-1) (AID 2282931). The following applies: HepG2 Attagene cis-factorial AP-1 reporter mRNA; actives raise or lower the signal. An outline of the steps:
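Endogenous transcription-factor activity in human HepG2 liver cells is read through a cis-promoter reporter transcript, sampled 24 h after dosing. Detection uses RT-PCR with capillary electrophoresis; values come from bidirectional fitting relative to DMSO.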

A short description of experiment [7]: ATG_AP_2_CIS: Attagene CIS-FACTORIAL HepG2 Assay for human Activator Protein 2 (AP-2) (AID 2282932). The following applies: HepG2 AP-2 cis-reporter, Attagene transcription factor profiling; actives raise or lower the signal. An outline of the steps:
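Transiently transfected HepG2 cells are exposed to chemical for 24 h. Reporter transcripts are then measured as fluorescence following RT-PCR and capillary separation, and gain- or loss-of-signal is fitted relative to DMSO.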

Experiment [8] has as its target Retinoic acid receptor alpha (Homo sapiens) (UniProt P10276). The experiment can be described thus: ATG_DR5_RAR_CIS: Attagene CIS-FACTORIAL HepG2 Assay for human Retinoic Acid Receptor Alpha (RARE), DR5 submotif (AID 2282934). Conditions: HepG2 Attagene cis-factorial RARE DR5 reporter, mRNA; actives raise or lower the signal. In outline:
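HepG2, transient cis-reporter transfection, 24 h exposure. mRNA readout: RT-PCR, FAM label, HpaI cut, capillary electrophoresis. DMSO baseline, gain/loss fitting.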

Experiment [9] deals with Transcription factor E2F1 (Homo sapiens) (UniProt Q01094). As to the kind of experiment: ATG_E2F_CIS: Attagene CIS-FACTORIAL HepG2 Assay for human E2F Transcription Factor 1 (AID 2282935). Conditions: HepG2 Attagene cis-reporter, E2F reporter RNA transcripts; actives raise or lower the signal. An outline of the steps:
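Fluorescent RT-PCR products, digested with HpaI for 2 h at 37 C, are separated by capillary electrophoresis. Source RNA comes from transfected HepG2 cultures treated for 24 h.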

The nature of experiment [10]: ATG_E_Box_CIS: Attagene CIS-FACTORIAL HepG2 Assay for human Enhancer Box (E-box) (AID 2282936). Conditions: HepG2 E-box cis-reporter transcription, actives raise or lower the signal. In outline: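 Fluorescent reporter fragments separated by capillary electrophoresis gave the signal; mRNA came from HepG2 cells transfected with cis-element reporters and treated 24 h. Curves fitted bidirectionally relative to DMSO controls.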

Experiment [11] in a line: ATG_M_61_CIS: Attagene CIS-FACTORIAL HepG2 Assay for M61 Transcription Factor (Internal Marker) (AID 2282937). The following applies: HepG2 Attagene CIS-FACTORIAL M61 internal marker reporter; actives raise or lower the signal. In outline: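 Cells were transfected with reporter units under cis-regulatory promoters, treated with chemicals for 24 h, then lysed for RNA. Reporter transcripts were quantified by RT-PCR and capillary electrophoresis, and activity was fitted bidirectionally against DMSO.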

Experiment [12] can be described thus: ATG_EGR_CIS: Attagene CIS-FACTORIAL HepG2 Assay for human Early Growth Response 1 (EGR1) (AID 2282938). The following applies: HepG2 Attagene CIS-FACTORIAL EGR reporter mRNA; actives raise or lower the signal. In outline: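 Endogenous TF activity in HepG2 liver cells was gauged through cis-promoter reporter constructs transiently transfected. After 24 h dosing, reporter mRNA was quantified by RT-PCR and capillary electrophoresis, and curves fitted in both directions versus DMSO.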

A short description of experiment [13]: ATG_M_19_CIS: Attagene CIS-FACTORIAL HepG2 Assay for M19 Transcription Factor (Internal Marker) (AID 2282939). The following applies: HepG2 Attagene CIS-FACTORIAL M19 internal marker reporter; actives raise or lower the signal. An outline of the steps: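 Chemical-treated HepG2 (24 h) with MRTU constructs; reporter transcripts detected by fluorescent RT-PCR fragment analysis on capillary electrophoresis. Internal background marker, DMSO as baseline.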

Experiment [14] can be described thus: ATG_ERE_CIS: Attagene CIS-FACTORIAL HepG2 Assay for Estrogen Response Element (ERE) (AID 2282940). The following applies: HepG2 ERE cis-reporter, Attagene RNA transcript; actives raise or lower the signal. In outline:
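Human liver cells (HepG2) bearing transiently transfected, promoter-regulated reporter units were exposed 24 h. Reporter mRNA induction was detected by capillary electrophoresis of labelled RT-PCR products and fitted bidirectionally to DMSO.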

Experiment [15] can be described thus: ATG_Ets_CIS: Attagene CIS-FACTORIAL HepG2 Assay for human Erythroblast Transformation Specific (ETS) (AID 2282941). Conditions: HepG2 ETS cis-reporter transcription, actives raise or lower the signal. An outline of the steps: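 RT-PCR/capillary electrophoresis fluorescence read-out of reporter mRNA; HepG2 transient multi-reporter transfection; 24 h compound exposure; gain or loss of signal fitted bidirectionally relative to DMSO.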

In experiment [16] the target is Hepatocyte nuclear factor 3-beta (Homo sapiens) (UniProt Q9Y261). The experiment can be described thus: ATG_FoxA2_CIS: Attagene CIS-FACTORIAL HepG2 Assay for human Forkhead box A2 (FOXA2) (AID 2282942). The following applies: HepG2 cis-reporter transcription factor activity, 24 h; actives raise or lower the signal. An outline of the steps: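 Endogenous transcription factor activity was read in HepG2 cells carrying transiently transfected cis-promoter reporter units. After 24 h dosing, reporter mRNA was quantified by RT-PCR and capillary electrophoresis, and values fitted bidirectionally versus DMSO.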

Experiment [17] in a line: ATG_FoxO_CIS: Attagene CIS-FACTORIAL HepG2 Assay for human Forkhead box O (FoxO) (AID 2282943). Conditions: HepG2 Attagene cis-reporter, FoxO element, mRNA; actives raise or lower the signal. In outline:
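Human hepatoma HepG2 cells carry transiently introduced reporter transcription units controlled by cis promoter elements. Chemical treatment lasted 24 h, and mRNA signal was compared with DMSO.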

Experiment [18] in a line: ATG_GATA_CIS: Attagene CIS-FACTORIAL HepG2 Assay for human GATA Binding Protein (AID 2282944). The following applies: HepG2 GATA cis-element reporter, Attagene multiplex mRNA; actives raise or lower the signal. In outline:
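Transfected cis-reporter HepG2 cells were treated with chemicals for 24 hours. Total RNA was then converted to cDNA, amplified with reporter-specific primers and analysed by fluorescent capillary electrophoresis, using DMSO-treated wells as baseline.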

Experiment [19] in a line: ATG_GLI_CIS: Attagene CIS-FACTORIAL HepG2 Assay for human Zinc Finger Protein GLI1 (AID 2282945). The following applies: HepG2, Attagene cis-factorial reporter mRNA, GLI element; actives raise or lower the signal. An outline of the steps:
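Bidirectional curve fits relative to DMSO, using reporter mRNA levels from RT-PCR plus capillary electrophoresis. Cells were HepG2 transiently carrying cis-regulated reporter constructs, harvested 24 h after dosing.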

Experiment [20] can be described thus: ATG_BRE_CIS: Attagene CIS-FACTORIAL HepG2 Assay for human Bone Morphogenetic Protein (BMP) Response Element (BRE) (AID 2282933). The following applies: HepG2 BMP response element reporter, Attagene transcription factor profiling; actives raise or lower the signal. An outline of the steps: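 A HepG2 multiplex reporter system measured inducible reporter mRNA 24 h post-dosing. Detection: RT-PCR, 6-FAM primer extension, HpaI digestion, capillary electrophoresis. Activity fitted bidirectionally relative to DMSO.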

Hepatocyte nuclear factor 3-beta (Homo sapiens), sequence (Q9Y261 whole entry, looked up): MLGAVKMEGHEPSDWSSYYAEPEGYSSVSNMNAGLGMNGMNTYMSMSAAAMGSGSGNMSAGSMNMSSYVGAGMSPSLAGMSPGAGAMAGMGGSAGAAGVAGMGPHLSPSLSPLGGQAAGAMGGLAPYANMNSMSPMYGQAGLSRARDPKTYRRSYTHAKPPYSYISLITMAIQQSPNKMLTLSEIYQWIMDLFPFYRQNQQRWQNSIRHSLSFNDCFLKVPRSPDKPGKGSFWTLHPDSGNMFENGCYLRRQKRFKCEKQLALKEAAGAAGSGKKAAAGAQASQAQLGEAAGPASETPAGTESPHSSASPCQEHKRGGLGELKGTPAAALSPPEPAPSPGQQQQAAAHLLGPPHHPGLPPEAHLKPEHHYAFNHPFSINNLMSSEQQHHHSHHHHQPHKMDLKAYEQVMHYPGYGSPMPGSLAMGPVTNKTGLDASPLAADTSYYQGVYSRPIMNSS
CCAAT/enhancer-binding protein beta (Homo sapiens), sequence (P17676 whole entry, looked up): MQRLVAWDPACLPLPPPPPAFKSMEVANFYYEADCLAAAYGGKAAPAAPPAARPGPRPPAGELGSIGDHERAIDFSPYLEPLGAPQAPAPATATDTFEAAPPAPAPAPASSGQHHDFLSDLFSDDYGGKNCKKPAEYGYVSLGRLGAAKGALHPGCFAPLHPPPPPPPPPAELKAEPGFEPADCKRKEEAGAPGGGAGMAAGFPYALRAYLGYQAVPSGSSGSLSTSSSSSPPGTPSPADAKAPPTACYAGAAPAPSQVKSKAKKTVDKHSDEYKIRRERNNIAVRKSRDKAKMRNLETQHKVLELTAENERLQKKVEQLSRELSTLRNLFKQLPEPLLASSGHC
Transcription factor E2F1 (Homo sapiens), sequence (Q01094 whole entry, looked up): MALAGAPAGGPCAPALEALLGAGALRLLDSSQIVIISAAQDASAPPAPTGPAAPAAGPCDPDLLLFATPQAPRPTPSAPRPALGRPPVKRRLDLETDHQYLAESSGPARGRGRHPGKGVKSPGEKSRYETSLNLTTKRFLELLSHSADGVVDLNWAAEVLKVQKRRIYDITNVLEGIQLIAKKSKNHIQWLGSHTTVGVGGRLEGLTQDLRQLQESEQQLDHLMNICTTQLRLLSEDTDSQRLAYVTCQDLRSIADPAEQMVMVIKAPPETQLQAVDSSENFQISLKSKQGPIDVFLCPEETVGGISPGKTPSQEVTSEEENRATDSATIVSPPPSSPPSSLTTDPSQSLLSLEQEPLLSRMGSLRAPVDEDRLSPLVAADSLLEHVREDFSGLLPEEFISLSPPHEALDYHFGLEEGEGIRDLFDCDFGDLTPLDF
Aryl hydrocarbon receptor (Homo sapiens), sequence (P35869 whole entry, looked up): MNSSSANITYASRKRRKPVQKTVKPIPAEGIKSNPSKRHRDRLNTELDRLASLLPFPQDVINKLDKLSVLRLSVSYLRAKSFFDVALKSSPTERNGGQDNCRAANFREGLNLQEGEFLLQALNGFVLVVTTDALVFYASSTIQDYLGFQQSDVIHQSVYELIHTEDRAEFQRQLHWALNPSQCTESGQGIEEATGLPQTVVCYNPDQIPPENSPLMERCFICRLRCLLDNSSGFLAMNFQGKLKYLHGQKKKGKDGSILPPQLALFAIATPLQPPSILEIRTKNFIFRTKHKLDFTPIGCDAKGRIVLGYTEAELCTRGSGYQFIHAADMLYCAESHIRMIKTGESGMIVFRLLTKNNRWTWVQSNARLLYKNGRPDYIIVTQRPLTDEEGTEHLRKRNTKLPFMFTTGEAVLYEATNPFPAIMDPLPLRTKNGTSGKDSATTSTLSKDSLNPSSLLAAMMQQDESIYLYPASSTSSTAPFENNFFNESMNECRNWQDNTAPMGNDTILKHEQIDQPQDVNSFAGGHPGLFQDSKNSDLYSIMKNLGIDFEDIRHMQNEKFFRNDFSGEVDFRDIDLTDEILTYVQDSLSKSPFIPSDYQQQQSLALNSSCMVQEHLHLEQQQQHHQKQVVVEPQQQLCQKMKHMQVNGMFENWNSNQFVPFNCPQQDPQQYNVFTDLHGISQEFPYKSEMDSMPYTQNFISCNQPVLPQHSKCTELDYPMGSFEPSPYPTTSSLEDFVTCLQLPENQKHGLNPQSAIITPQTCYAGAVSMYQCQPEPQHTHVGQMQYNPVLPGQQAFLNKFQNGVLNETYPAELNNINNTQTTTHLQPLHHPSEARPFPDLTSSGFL
Retinoic acid receptor alpha (Homo sapiens), sequence (P10276 whole entry, looked up): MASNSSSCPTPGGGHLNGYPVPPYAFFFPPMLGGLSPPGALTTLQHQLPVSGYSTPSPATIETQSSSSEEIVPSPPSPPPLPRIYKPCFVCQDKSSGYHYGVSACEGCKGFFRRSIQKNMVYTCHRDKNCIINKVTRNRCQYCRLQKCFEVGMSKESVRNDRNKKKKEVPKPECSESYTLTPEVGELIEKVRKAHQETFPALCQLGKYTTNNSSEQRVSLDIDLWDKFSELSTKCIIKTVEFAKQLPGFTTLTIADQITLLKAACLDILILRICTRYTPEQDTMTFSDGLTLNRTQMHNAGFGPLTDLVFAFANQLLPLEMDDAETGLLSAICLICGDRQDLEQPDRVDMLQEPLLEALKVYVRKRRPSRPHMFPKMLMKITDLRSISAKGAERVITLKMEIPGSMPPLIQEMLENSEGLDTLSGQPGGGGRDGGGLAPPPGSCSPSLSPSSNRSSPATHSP

For the molecule `O=c1n(CCO)c(=O)n(CCO)c(=O)n1CCO`, the outcome in experiment [1], in experiment [2], in experiment [3], in experiment [4], in experiment [5] and in experiment [6] was inactive. The molecule was called inactive in [7], in experiment [8], in experiment [9], in experiment [10], in experiment [11] and in [12]. For the same molecule, the molecule was classed as inactive in experiment [13], in [14], in experiment [15], in experiment [16], in experiment [17] and in experiment [18]. For the same molecule, the molecule was called inactive in experiment [19].
In the case of `CCN(CC#N)c1cccc(C)c1`, the molecule was called inactive in [1], in experiment [2], in experiment [3], in experiment [4], in experiment [5] and in experiment [6]. Also, the call in [7], in [8], in experiment [9], in [10], in [11] and in [12] was inactive. Besides, the molecule was classed as inactive in experiment [13], in experiment [14], in experiment [15], in experiment [16], in experiment [17] and in experiment [18]. The molecule was classed as inactive in experiment [19].
For `CCO[Si](CCCN=C=O)(OCC)OCC`, the result in experiment [1], in [2], in [3], in experiment [4], in experiment [5] and in experiment [6] was inactive. The call in experiment [7], in experiment [20], in experiment [9], in [11], in experiment [12] and in experiment [13] was inactive. Besides, the result in [14], in experiment [15], in [16], in [18] and in experiment [19] was inactive.
Take `CC(C)(C)C(=O)C=Cc1ccc(Cl)cc1`: the result in [1], in [3], in experiment [5], in [9], in [13] and in experiment [15] was inactive. In addition, the outcome in [18] was inactive. Further, the AC50 in [2] is 26.5 µM (active); in experiment [4], 17.2 µM (active); in experiment [6], 26 µM (active); in experiment [7], 169 µM (active); in [20], 12.3 µM (active); in experiment [10] it was 165 µM (active). Besides, the half-maximal activity concentration (AC50) in experiment [11] is 148 µM (active); in experiment [12], 30.2 µM (active); in experiment [14], 155 µM (active); in experiment [19], 59.1 µM (active).

For orientation: AC50 means the concentration at which the activity in the assay is half-maximal.

These data come from PubChem BioAssay (EPA / NIEHS).
